Measurements as given in ChEMBL document CHEMBL4296182, “CO-ADD screening of NIH NCI Diversity Set V”.
For part of these data: Results with a measured potency or affinity are listed apart.

Assays:
Staphylococcus aureus = assay: Antibacterial activity against Staphylococcus aureus MRSA ATCC 43300 (CO-ADD:GP_020); MIC in CAMBH media using NBS plates, by Resazurin F(560/590); assay type: functional; settings: Concentration 20 uM, ASSAY_TEST Inhibition of Bacterial Growth, detection method Resazurin, Fluorescence (ex560/em590), MEDIA CAMHB, plate type 384well, CORNING #3640, time 18 hr
Acinetobacter baumannii = assay: Antibacterial activity against Acinetobacter baumannii ATCC 19606 (CO-ADD:GN_034); MIC in CAMBH media using NBS plates, by Resazurin F(560/590); assay type: functional; settings: Concentration 20 uM, ASSAY_TEST Inhibition of Bacterial Growth, detection method Resazurin, Fluorescence (ex560/em590), MEDIA CAMHB, plate type 384well, CORNING #3640, time 18 hr
Escherichia coli = assay: Antibacterial activity against Escherichia coli ATCC 25922 (CO-ADD:GN_001); MIC in CAMBH media using NBS plates, by Resazurin F(560/590); assay type: functional; settings: Concentration 20 uM, ASSAY_TEST Inhibition of Bacterial Growth, detection method Resazurin, Fluorescence (ex560/em590), MEDIA CAMHB, plate type 384well, CORNING #3640, time 18 hr
Klebsiella pneumoniae = settings: Concentration 20 uM; ASSAY_TEST Inhibition of Bacterial Growth; detection method Absorption (OD600); MEDIA CAMHB; plate type 384well; NBS; CORNING #3640; time 18 hr
Candida albicans = settings: 20 µM
Cryptococcus neoformans = settings: Concentration 20 uM; ASSAY_TEST Inhibition of Fungal Growth; detection method Resazurin; Absorption (OD600-OD570); plate type 384well; NBS; CORNING #3640

SMILES | Inhibition (Staphylococcus aureus) [%] | Inhibition (Acinetobacter baumannii) [%] | Inhibition (Escherichia coli) [%] | Inhibition (Klebsiella pneumoniae) [%] | Inhibition (Candida albicans) [%] | Inhibition (Cryptococcus neoformans) [%]
Cc1nc2ccnn2c(O)c1CCc1ccccc1 | 8.7 | -8.36 | 1.1 | 10.44 | 5.45 | -6.6
CCOC(=O)Nc1cc2c(c(N)n1)N=C(c1ccccc1)CN2 | 13.64 | 2.33 | 8.87 | 5.47 | 5.55 | -8.89
O=C(O)CCNC1CCCCC1 | 7.12 | -7.34 | 6.52 | 12.82 | 3.1 | -1.65
Oc1cc(-n2cccn2)c(O)cc1-n1cccn1 | 6.47 | 8.87 | -3.84 | 16.86 | 25.5 | -4.6
Cc1cccc(Nc2sc(C(=O)c3cc4cc(Cl)ccc4o3)c(N)c2C#N)c1 | 1.46 | -13.03 | 6.28 | 5.96 | 0.06 | 37.64
O=C(Nc1cccnc1)c1cccc([N+](=O)[O-])c1 | 12.72 | 4.9 | 8.22 | 4.62 | 7.68 | -5.39
CCOC(=O)C1CC(=O)c2cc(OC)c(OC)cc2C1 (centres undefined) | -2.55 | 9.78 | 7.27 | 13.25 | 3.32 | -12.53
O=C(C(Cl)Cl)N1CC2CCC(CC2)C1 | -8.6 | 7.03 | -13.8 | 1.03 | -0.88 | 23.84
N=C(N)Nc1ccc(NC(=N)N)cc1 | 18.17 | -6.06 | 9.96 | 17.17 | -1.51 | -0.62
CCCCCCCCCCC(C(=O)O)C1(C(=O)O)CCC(=O)O1 (centres undefined) | 8.92 | 10.41 | 4.35 | 3.55 | 8.22 | -9.1
COc1ccc(Nc2cc(Cl)ccc2C(=O)O)cn1 | -1.71 | 14.76 | 0 | 20.74 | 22.9 | -8
CC(=O)Oc1ccc(OC(C)=O)c2c1CC(C)=C(C)C2 | 4.66 | -3.24 | 12.77 | 4.69 | 1.46 | -18.35
O=c1cc(-c2ccccc2)oc2ccc(O)cc12 [6-HYDROXYFLAVONE] | -4.33 | -2.45 | -5.6 | 8.45 | 7.78 | -10.88
Cn1c(=O)c2c(nc(N3CCOCC3)n2C)n(C)c1=O | 9.23 | 6.55 | 2.94 | 9.52 | 2.91 | -9.23
Cc1csc(/N=N/c2ccc(N(C)C)cc2)[n+]1[O-] | 7.37 | -4.68 | 8.16 | 7.6 | 0.83 | -12.25
O=C1OCC/C1=C\OCCCO/C=C1\CCOC1=O | -12.85 | -4.57 | -5.06 | 8.79 | -0.38 | -11.43
Cc1ccccc1NC(=O)C(=O)Nc1ccccc1C | 22.64 | -12.42 | 18.63 | -3.39 | 6.51 | 7.92
O=[N+]([O-])c1ccc2[nH]c3nc4ccccc4nc3c2c1 | 17.59 | 16.49 | -1.33 | -1.62 | 5.48 | 44.37
Cc1ccc(C2C=CC(C#N)=CN2Cc2ccccc2)cc1 (centres undefined) | 18.9 | -15.76 | 11.73 | 11.58 | -1.48 | -7.94
Cc1ccc(C(C)C)cc1NC(=O)Nc1ccc([N+](=O)[O-])cc1 | 19.7 | 7.88 | -5.77 | 22.27 | 8.72 | -7.56
Nc1nc2cc([N+](=O)[O-])ccc2[nH]1 | 15.13 | -11.46 | 3.91 | 4.78 | 0.21 | -13.6
CCCCCOc1ccc(N2C(=O)C(C)CNC2=S)cc1 (centres undefined) | 15.96 | 8.82 | 2.34 | 9.59 | -1.3 | -8.51
CCCNC(=O)c1ccc(S(N)(=O)=O)cc1 | 24.95 | -15.44 | 7.13 | 13.6 | -0.57 | -5.61
COc1cc2c(cc1OC)C(=O)Cc1ccc3c(c1CN(C)CC2)OCO3 | 7.05 | 12.34 | 18.89 | 9.37 | -0.52 | -7.07
Oc1ccc2ccc3[nH]cnc3c2c1 | 14.46 | -12.2 | 3.66 | 6.42 | -0.74 | -8.68

SMILES | Inhibition (Staphylococcus aureus) [%] | Inhibition (Acinetobacter baumannii) [%] | Inhibition (Escherichia coli) [%] | Inhibition (Klebsiella pneumoniae) [%] | Inhibition (Candida albicans) [%] | Inhibition (Cryptococcus neoformans) [%]
CCOC(=O)C(C)c1c(C(=O)c2ccc(C)nc2)c2ccccc2n1C (centres undefined) | 10.11 | 9.14 | -0.3 | 16.34 | 0.68 | -10.08
NNC(=O)CNc1cccc(Br)c1 | 11.03 | 1.39 | 7.55 | 8.17 | 1.56 | -4.46
O=C(O)c1ccccc1C(=O)Nc1cccc([N+](=O)[O-])c1 | -4.11 | -9.98 | -2.38 | 3.82 | 3.86 | -3.03
COc1ccc(OC)c(NC(=O)c2cc3oc4ccccc4c3cc2O)c1 | 13.76 | 8.19 | 5.92 | 9.42 | -3.33 | -0.7
COc1ccc2c3c([nH]c2c1)[C@H]1C[C@H]2[C@H](C[C@@H](O)[C@H](OC)[C@H]2CO)CN1CC3 | 17.92 | 7.85 | -1.49 | 7.11 | -0.63 | -8.29
O=c1c(O)cccc2cc(O)c(O)c(O)c12 [PURPUROGALLIN] | -28.9 | 1.69 | 13.14 | 21.3 | 53.6 | -25.98
COc1ccc2c(c1)CCCN2C(=N)Nc1ccc(Cl)cc1 | -10.2 | 2.99 | -14.68 | 7.66 | 3.95 | 6.87
CCC(CC)NCCOC(=O)c1ccc([N+](=O)[O-])cc1 | -1.24 | -9.59 | 5.41 | 5.67 | 0.5 | -8.44
Nc1nc(O)c2ncn(C3CCCC3)c2n1 | 3.29 | -9.23 | 3.79 | 16.95 | -0.06 | -9.03
CCOc1ccc(/C=C2\NC(=S)NC2=O)cc1 | 4.57 | -5.71 | -3.24 | 22.87 | 0.92 | -6.77
Cc1nc(Br)c(Br)c(C)c1Br | 1.89 | -12.31 | 7.33 | 11.41 | 4.5 | -9.77
COc1ccc(-c2cc(-c3ccccc3)c(-c3ccccc3)nn2)cc1 | -3.16 | 8.32 | 6.8 | -1.34 | 2.55 | -12.46
O=C(O)CCN1c2ccccc2Sc2ccccc21 | 8.2 | -9.93 | 16.66 | 14.48 | 16.7 | -15.83
O=C1c2cccc(Sc3ccccc3)c2C(=O)c2c(Sc3ccccc3)cccc21 | 13.79 | -8.62 | 22.23 | 3.23 | 0.05 | -7.69
COc1ccc([N+](=O)[O-])cc1NC(=O)N(C)Cc1ccco1 | 9.28 | 17.46 | 6.67 | 14.11 | -1.23 | -10.86
CCC(CO)Nc1nc2ccc(Cl)cc2c2ccccc12 (centres undefined) | 32.89 | 5.43 | 4.69 | 20.8 | 4.64 | -2
CCCCN1C(=O)CC2CCOC21C (centres undefined) | 9.16 | -12.54 | 6.99 | 9.62 | 10.6 | -12.41
C=C1CC2(OC1=O)c1ccccc1CCc1ccccc12 | -2.53 | -14.2 | 2.27 | 9.76 | 10.3 | -9.88
Cc1nc(O)c2c3c(sc2n1)CCCC3 | 1.78 | -6.79 | 6.4 | -0.52 | -0.04 | -11.89
COC1OC(O)C(NC(=O)C(F)(F)F)CC1O (centres undefined) | 15.69 | 9.13 | 5.88 | 16.01 | 3.69 | -8.11
C#Cc1cccc(NC(=O)c2ccc(Cl)cc2Cl)c1 | 1.84 | -16.25 | 7.38 | 6.81 | 7.69 | -7.06
C/C(=N\NC(N)=O)c1ccc(Cl)c(-n2cccc2)c1 | 16.93 | -8.65 | 6.19 | 13.36 | 4.13 | -10.07
CC(C)Oc1ccc(C(=O)O)cc1 | 3.26 | -8.45 | 5.58 | 15.4 | 24.9 | -0.99
Cc1ccc(NC(=S)NC(=O)c2ccccc2)cc1NC(=S)NC(=O)c1ccccc1 | 23.47 | -11.72 | 7.94 | 3.93 | -0.27 | 1.39
